# In PubChem BioAssay (NCATS):
# Values without a mark were called inactive. Results filed as inconclusive are left out. Active and inactive are the calls of the source. Unless noted, calls come from the whole dose curve; as a rule, active = well fitted curve in either direction with a large enough effect (not every such curve was filed as active); inconclusive = small, poorly fitted or top-dose-only effect, or another doubt; inactive = flat fitted curve, though single readings scatter.
# What was measured:
# [1] = target: Lysosomal acid glucosylceramidase (Homo sapiens) (UniProt P04062); experiment: Glucocerebrosidase-p2 (AID 348; in the data active = potency below about 10 µM; note: potency is the fitted concentration of half-maximal effect); details: purified GBA, blue fluorogenic substrate, 40 min
# Method in brief: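 Normal human glucocerebrosidase (0.2 nM) with blue fluorogenic substrate (80 uM final) in citrate/phosphate pH 5.9 with 10mM sodium taurocholate, 0.01% tween-20; 40 min RT, NaOH/glycine stop; fluorescence Ex 365/Em 440; AC50 from a titration from 0.6 nM upwards.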
# [2] = AP1 Signaling Pathway (AID 357); details: ME-180 AP-1-bla reporter, EGF-induced, beta-lactamase ratio, 5 h; at 7.69 µM (top of the series) unless noted;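 note: ME-180 reporter cells stimulated with EGF at its EC50 level; % is set by controls: 0 for no effect and ±100 for the full control effect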
# Method in brief: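 Titration-series screen for positive or negative modulators of EC50 EGF-induced signaling in ME-180 cells carrying an AP-1-driven beta-lactamase reporter. After 5 hours at 37 degrees Celsius, CCF4 460nm/530nm emission ratio gave %Activity; AC50 values derived.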
# [3] = target: Cytochrome P450 1A2 (Homo sapiens) (UniProt P05177); experiment: p450-cyp1a2 (AID 410; calls by dose curve; note: potency is the fitted concentration of half-maximal effect;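 for activity change, negative = inhibition: -100% = full effect of reference inhibitor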); details: recombinant CYP1A2, luciferin-ME demethylation, luminescence; series mostly up to 11.4 µM
# Method in brief: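 Read-out is luminescence from luciferin produced by CYP1A2 demethylation of Luciferin-ME (100uM, at Km). Detection reagent stopped the 60 min NADPH-dependent reaction; signals were normalized to 57 uM furafylline.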
# [4] = NFAT Signaling Pathway (AID 444); details: Jurkat NFAT-bla M1, carbachol, beta-lactamase ratio, 5 h; at 7.69 µM (top of the series) unless noted;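 note: carbachol stimulus at about its EC50 of 1 µM final; % is set by controls: 0 for no effect and ±100 for the full control effect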
# Method in brief: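 Read-out: CCF4 FRET ratio (460 nm/530 nm) after 1 h RT dye loading, used for %activity and AC50 from titration series. Cells: Jurkat NFAT-β-lactamase/M1 line, treated with compound plus 1 uM carbachol for 5 h, 37 °C.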
# [5] = Stat Signaling Pathway (AID 446); details: ME-180 SIE beta-lactamase reporter, IL-6 stimulated, 5 h; at 7.69 µM (top of the series) unless noted;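 note: ME-180 cervical cancer cells given 40 pM IL-6 alongside compound; SIE-controlled beta-lactamase reporter measured as 460/530 nm FRET emission ratio; % is set by controls: 0 for no effect and ±100 for the full control effect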
# Method in brief: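 Compound effects on IL-6-induced STAT reporter activity were measured in ME-180 cells. After overnight culture, cells were co-treated with 40 pM IL-6 for 5 hrs before beta-lactamase substrate loading at room temperature.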
# [6] = target: Glucocorticoid receptor (Homo sapiens) (UniProt P04150); experiment: GR-GFP Redistribution (AID 450;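 active = compounds whose dose series gives a full or clear partial fitted curve of increased nuclear translocation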; note: potency is the fitted concentration of half-maximal effect); details: U2OS GR-GFP nuclear translocation, laser cytometry, 2 h
# [7] = target: Glucocorticoid receptor (Homo sapiens) (UniProt P04150); experiment: GR-EFC Redistribution (AID 451; calls by dose curve; note: potency is the fitted concentration of half-maximal effect); details: CHO-K1 GR-EFC translocation, beta-gal luminescence, 2 h
# Method in brief: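 Translocation of GR-ED fusion to nuclear EA restores b-gal, read by luminescence after 1 h room-temperature detection. Engineered CHO-K1 biosensor cells, 1,000/well, exposed 2 h at 37 C to titrations up to 46 uM final.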
# [8] = target: Mitogen-activated protein kinase 10 (Mus musculus) (UniProt Q61831); experiment: JNK3 AlphaScreen Assay (AID 530); details: JNK3 lysate, c-Jun phosphorylation; series mostly up to 11.4 µM;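 note: kinase came from lysate of stimulated human HepG2 cells; signal reports phosphorylation of biotinylated GST-cJun 1-79 at Ser73 with 10 µM ATP; % is set by controls: 0 for no effect and ±100 for the full control effect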
# Method in brief: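 Kinase buffer: 20 mM Tris-HCl pH 7.6, 10 mM MgCl2, 1 mM DTT, 0.1 mM Na3VO4, 0.01% Tween-20; ATP 10 uM. Substrate biotin-GST-cJun(1-79), enzyme from activated HepG2 lysates. Detection by Ser73 phospho-antibody AlphaScreen.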
# [9] = target: 3',5'-cyclic-AMP phosphodiesterase 4B (Homo sapiens) (UniProt Q07343); experiment: qHTS Assay for Inhibitors of PDE-IV (AID 607; active = well fitted activation curve with a large enough effect in the main read-out, with a control signal flat, not every such curve was filed as active; note: % of control where 0% means no effect); details: HEK293 ACTOne CNG channel cells, membrane potential fluorescence; series mostly up to 22.9 µM
# Method in brief: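 ACTOne HEK293 cells carry a modified cAMP-gated CNG channel and express endogenous PDE4; plated 1000 cells/well, compounds up to 22.9 uM final. Membrane-potential dye fluorescence (ex 535/em 590) was read; parental cells received 10 uM forskolin + 100 uM RO 20-1724.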
# [10] = target: Cytochrome P450 3A4 (Homo sapiens) (UniProt P08684); experiment: qHTS Assay for Activators of Cytochrome P450 3A4 (AID 885; active = well fitted curve in the direction sought with a large enough effect; an effect the other way counts as inactive or inconclusive; note: nearly all actives have a fitted effect of over 65% in size); details: recombinant CYP3A4, Luciferin-PPXE luminescence, 60 min; series mostly up to 11.4 µM
# Method in brief: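 CYP3A4 activity: Luciferin-PPXE O-dealkylation, 25uM substrate, 200mM KPO4, RT throughout. Read-out is luciferase luminescence; higher values reflect activation.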
# [11] = qHTS Assay for Identification of Small Molecule Agonists for Hypoxia Response Element Signaling Pathway (AID 914; active = well fitted activation curve with a large enough effect in the signal ratio, with a control signal flat, not every such curve was filed as active; the % refers to the signal ratio; note: % of control where 0% means no effect); details: ME-180 (cervical carcinoma) HRE-bla reporter, beta-lactamase ratio, CoCl2, 17 h; activation: stronger effect = higher value
# Method in brief: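 HRE-bla ME-180 cells, overnight plating in Opti-MEM with 0.5% dialyzed FBS; cpd titration + EC50 CoCl2, 17 h, 37 degrees Celsius; CCF4 2.5 h RT; 460/530 nm ratio; AC50.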
# [12] = target: Cytochrome P450 2D6 (Homo sapiens) (UniProt P10635); experiment: qHTS Assay for Inhibitors and Substrates of Cytochrome P450 2D6 (AID 891; active = well fitted curve in the direction sought with a large enough effect; an effect the other way counts as inactive or inconclusive; note: nearly all actives have a fitted effect of over 60% in size; note: potency is the fitted concentration of half-maximal effect); details: recombinant CYP2D6, luciferin-ME EGE luminescence; series mostly up to 11.4 µM
# Method in brief: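 Luminescent read-out of luciferin formed by 5 nM human CYP2D6 demethylating 30 uM Luciferin-ME EGE (Km level) over 60 min at room temperature after NADPH regeneration addition. Data normalized to full inhibition by 1.43 uM quinidine.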
# [13] = target: Cytochrome P450 2C19 (Homo sapiens) (UniProt P33261); experiment: qHTS Assay for Inhibitors and Substrates of Cytochrome P450 2C19 (AID 899; active = well fitted curve in the direction sought with a large enough effect; an effect the other way counts as inactive or inconclusive; note: nearly all actives have a fitted effect of over 60% in size; note: potency is the fitted concentration of half-maximal effect); details: recombinant CYP2C19, luciferin-H EGE luminescence; series mostly up to 11.4 µM
# Method in brief: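 5nM enzyme + 10uM Luciferin-H EGE (=KM), 50mM KPO4; cpd pin-transferred, 10 min 37C; NADPH regen, 60 min 37C; stopped w/ luciferin detection reagent, 20 min; luminescence. Normalized to 57uM ketoconazole (AC100).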
# 3',5'-cyclic-AMP phosphodiesterase 4B (Homo sapiens), sequence (Q07343 whole entry, looked up): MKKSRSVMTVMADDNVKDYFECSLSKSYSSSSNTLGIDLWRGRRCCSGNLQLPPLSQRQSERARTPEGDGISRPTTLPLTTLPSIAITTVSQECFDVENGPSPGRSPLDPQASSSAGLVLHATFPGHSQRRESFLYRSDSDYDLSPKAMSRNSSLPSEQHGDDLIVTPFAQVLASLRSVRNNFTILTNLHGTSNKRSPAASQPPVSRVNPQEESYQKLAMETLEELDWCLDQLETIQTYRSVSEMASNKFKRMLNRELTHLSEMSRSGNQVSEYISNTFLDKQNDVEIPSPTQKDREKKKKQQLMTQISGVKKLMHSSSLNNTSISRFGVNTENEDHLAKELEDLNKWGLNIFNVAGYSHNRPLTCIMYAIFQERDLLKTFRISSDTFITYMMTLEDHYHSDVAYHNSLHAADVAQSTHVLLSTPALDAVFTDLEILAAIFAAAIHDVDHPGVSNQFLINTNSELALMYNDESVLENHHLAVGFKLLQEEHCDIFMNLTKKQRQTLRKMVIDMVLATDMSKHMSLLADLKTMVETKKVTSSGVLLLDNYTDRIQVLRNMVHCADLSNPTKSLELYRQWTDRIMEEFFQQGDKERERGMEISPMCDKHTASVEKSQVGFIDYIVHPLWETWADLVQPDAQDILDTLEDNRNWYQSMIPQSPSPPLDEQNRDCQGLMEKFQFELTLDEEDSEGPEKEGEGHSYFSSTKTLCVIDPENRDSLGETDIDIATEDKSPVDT
# Cytochrome P450 2C19 (Homo sapiens), sequence (P33261 whole entry, looked up): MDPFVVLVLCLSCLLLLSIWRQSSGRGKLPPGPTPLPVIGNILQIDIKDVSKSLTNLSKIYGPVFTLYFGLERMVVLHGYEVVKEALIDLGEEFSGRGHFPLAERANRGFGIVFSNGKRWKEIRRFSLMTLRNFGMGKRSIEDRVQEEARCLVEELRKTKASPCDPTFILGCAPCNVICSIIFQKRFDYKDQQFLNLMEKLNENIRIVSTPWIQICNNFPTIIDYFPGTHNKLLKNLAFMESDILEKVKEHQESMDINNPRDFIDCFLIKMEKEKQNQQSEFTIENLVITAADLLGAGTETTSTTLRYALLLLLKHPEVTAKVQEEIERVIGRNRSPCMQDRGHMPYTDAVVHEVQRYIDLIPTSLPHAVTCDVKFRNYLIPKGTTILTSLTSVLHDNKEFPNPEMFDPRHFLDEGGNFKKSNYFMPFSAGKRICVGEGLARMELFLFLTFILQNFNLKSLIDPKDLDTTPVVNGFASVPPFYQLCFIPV
# Cytochrome P450 2D6 (Homo sapiens), sequence (P10635 whole entry, looked up): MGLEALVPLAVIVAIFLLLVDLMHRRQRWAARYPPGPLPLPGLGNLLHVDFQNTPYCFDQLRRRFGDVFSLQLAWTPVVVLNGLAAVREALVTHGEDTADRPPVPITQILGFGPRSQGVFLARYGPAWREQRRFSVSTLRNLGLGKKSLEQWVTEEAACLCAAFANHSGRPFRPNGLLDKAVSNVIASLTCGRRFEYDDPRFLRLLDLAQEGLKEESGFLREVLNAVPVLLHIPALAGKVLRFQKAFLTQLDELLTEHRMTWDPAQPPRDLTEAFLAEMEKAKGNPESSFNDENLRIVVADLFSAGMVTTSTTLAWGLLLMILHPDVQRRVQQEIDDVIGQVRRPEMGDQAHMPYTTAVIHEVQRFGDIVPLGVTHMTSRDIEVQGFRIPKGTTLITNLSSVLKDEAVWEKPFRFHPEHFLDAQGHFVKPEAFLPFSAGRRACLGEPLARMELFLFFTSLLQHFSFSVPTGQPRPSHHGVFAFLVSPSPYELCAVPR
# Glucocorticoid receptor (Homo sapiens), sequence (P04150 whole entry, looked up, the tested form may be a part): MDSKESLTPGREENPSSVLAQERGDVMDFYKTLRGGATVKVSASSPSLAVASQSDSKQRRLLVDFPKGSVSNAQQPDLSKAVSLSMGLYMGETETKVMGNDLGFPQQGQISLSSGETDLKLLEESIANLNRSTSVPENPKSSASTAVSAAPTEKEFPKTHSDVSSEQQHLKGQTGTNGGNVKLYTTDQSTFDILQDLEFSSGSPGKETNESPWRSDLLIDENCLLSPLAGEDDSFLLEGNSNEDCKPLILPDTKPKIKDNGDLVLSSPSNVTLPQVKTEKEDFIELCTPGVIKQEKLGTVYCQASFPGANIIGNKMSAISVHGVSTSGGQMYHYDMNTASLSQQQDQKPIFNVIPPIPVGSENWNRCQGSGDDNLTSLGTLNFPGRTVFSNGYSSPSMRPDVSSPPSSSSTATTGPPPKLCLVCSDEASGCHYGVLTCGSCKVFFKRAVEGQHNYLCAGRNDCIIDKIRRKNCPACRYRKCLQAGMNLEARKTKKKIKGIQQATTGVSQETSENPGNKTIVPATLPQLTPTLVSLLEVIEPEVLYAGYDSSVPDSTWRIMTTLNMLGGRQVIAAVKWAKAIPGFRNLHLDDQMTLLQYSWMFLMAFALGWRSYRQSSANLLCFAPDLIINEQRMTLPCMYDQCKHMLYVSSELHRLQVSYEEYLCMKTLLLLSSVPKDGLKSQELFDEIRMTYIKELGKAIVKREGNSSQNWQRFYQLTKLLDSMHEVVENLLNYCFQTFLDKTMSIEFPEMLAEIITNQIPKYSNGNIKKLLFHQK
# Cytochrome P450 1A2 (Homo sapiens), sequence (P05177 whole entry, looked up): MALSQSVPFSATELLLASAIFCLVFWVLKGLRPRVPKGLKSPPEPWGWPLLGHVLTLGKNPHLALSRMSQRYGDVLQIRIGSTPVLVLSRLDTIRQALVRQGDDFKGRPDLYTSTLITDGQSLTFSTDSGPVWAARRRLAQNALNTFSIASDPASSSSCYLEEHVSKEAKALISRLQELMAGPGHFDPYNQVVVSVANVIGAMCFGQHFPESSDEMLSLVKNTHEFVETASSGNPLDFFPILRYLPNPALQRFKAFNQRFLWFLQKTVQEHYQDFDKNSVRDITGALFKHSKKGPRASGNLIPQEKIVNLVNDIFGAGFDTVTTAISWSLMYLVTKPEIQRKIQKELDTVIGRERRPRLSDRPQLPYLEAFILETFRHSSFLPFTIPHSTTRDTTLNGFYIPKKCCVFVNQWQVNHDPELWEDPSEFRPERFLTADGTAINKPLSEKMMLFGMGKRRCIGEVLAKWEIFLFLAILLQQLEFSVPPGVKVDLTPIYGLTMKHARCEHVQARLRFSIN
# Lysosomal acid glucosylceramidase (Homo sapiens), sequence (P04062 whole entry, looked up): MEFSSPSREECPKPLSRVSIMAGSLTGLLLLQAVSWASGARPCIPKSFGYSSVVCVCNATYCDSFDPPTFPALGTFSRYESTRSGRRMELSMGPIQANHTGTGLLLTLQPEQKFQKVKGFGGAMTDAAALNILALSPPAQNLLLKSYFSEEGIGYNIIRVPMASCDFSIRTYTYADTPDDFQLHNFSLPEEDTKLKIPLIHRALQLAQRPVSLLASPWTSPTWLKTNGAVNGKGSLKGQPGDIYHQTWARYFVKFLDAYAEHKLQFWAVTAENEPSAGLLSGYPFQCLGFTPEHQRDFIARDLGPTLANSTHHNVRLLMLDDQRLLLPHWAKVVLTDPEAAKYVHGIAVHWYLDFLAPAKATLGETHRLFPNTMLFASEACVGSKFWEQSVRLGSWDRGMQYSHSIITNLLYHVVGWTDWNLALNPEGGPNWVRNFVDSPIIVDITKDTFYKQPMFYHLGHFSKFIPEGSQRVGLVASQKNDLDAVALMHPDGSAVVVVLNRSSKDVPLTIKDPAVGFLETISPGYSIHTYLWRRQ
# Cytochrome P450 3A4 (Homo sapiens), sequence (P08684 whole entry, looked up): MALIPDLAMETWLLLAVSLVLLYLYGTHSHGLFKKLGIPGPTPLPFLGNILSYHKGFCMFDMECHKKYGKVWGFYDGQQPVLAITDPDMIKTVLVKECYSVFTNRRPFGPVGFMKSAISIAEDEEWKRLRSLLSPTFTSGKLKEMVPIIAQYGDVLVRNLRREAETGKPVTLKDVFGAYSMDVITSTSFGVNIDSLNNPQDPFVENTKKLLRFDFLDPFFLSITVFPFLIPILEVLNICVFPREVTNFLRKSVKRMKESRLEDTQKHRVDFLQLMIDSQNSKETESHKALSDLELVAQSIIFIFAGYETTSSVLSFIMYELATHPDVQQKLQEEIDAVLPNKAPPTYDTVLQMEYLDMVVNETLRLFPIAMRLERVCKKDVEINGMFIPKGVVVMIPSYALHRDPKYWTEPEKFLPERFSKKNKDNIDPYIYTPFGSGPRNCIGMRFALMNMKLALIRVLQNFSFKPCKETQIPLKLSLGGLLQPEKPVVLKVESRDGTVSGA
SMILES,Potency [1] [µM],"activity change, negative = inhibition [2] [%]",Potency [3],"activity change, negative = inhibition [4] [%]","activity, negative = inhibition [5] [%]",Potency [6] [µM],Potency [7] [µM],Potency [8],Potency [9],Potency [10],activation [11] [%],Potency [12],"activity change, negative = inhibition [3]",Potency [13]
COCCn1c(=O)c(-c2cc(F)cc(F)c2)nc2cnc(Oc3ccccc3)nc21,> 11.4,0.911,5.01 µM (active),-3.81,0.0611,> 9.22,> 46,inactive,inactive,inactive,20.9,–,–,–
NCCSCc1ccccc1Cl,> 11.4,1.67,3.16 µM (active),-5.94,2.36,> 46,> 9.22,inactive,inactive,inactive,–,3.16 µM (active),–,–
O=C(O)NCC1CCCCC1 (tested in a mixture with another compound),> 11.4,23.3,inactive,22.8,-1.59,> 46,> 9.22,inactive,inactive,–,–,3.98 µM (active),–,–
CN1CCN(c2ccncc2S(=O)(=O)N2CCN(C)CC2)CC1,> 11.4,5.65,–,-16.5,8.15,> 46,> 9.22,inactive,inactive,inactive,7.59,–,-7.4% [at 2.29 µM],–
S=C1SCN(C2CCCCCCCCCCC2)CN1C1CCCCCCCCCCC1,> 11.4,-6.27,–,6.16,-6.56,> 46,> 9.22,inactive,inactive,inactive,24.8,–,-14.7% [at 2.29 µM],3.98 µM (active)
C(/C=C\c1ccccc1)=Nc1ccc2c(c1)Cc1ccccc1-2,> 11.4,-2.87,0.398 µM (active),-3.9,7.01,> 46,> 9.22,inactive,inactive,inactive,–,–,–,3.98 µM (active)
C[C@]12CC[C@H]3c4ccc(O)cc4CC[C@@H]3[C@H]1C/C(=N/O)[C@H]2O,> 11.4,-6.54,inactive,3.7,1.89,> 46,> 9.22,inactive,inactive,–,–,inactive,–,–
CN=C(N)/N=C(\N)Nc1cc2ccccc2c2ccccc12,> 11.4,-3.61,0.251 µM (active),27.5,12.7,> 46,> 9.22,inactive,inactive,–,–,1.58 µM (active),–,–
O=C(O)CCC(=O)c1ccc2ccc3cccc4ccc1c2c34,> 11.4,5.4,1.26 µM (active),19.9,-5.24,> 46,> 9.22,inactive,inactive,–,–,inactive,–,–
N/C(CC/C(N)=N/O)=N\O,> 11.4,-3.76,inactive,7.17,-0.993,> 46,> 9.22,inactive,inactive,–,–,inactive,–,–
O=C1/C(=C/c2cccnc2)SC(=S)N1Cc1ccco1,> 11.4,0.116,0.501 µM (active),-2.58,-9.72,> 46,> 9.22,inactive,inactive,inactive,–,–,–,3.16 µM (active)
N=C(N)SCc1ccc(Cl)cc1Cl (tested in a mixture with another compound),> 11.4,23.5,3.98 µM (active),-21.9,-9.66,> 46,> 9.22,inactive,inactive,–,–,3.16 µM (active),–,–
Nc1nc(SCc2ccccc2)c2ncn(Cc3ccccc3)c2n1,> 11.4,-24.3,0.251 µM (active),9.29,-3.2,> 46,> 9.22,inactive,inactive,inactive,–,–,–,2.51 µM (active)
c1ccc2c(c1)nnn2CN1CCOCC1,> 11.4,1.95,inactive,-0.506,-18.4,> 46,> 9.22,inactive,inactive,–,–,inactive,–,–
COc1c(O)ccc2c1CN1CCc3cc4c(cc3[C@@H]1C2)OCO4,> 11.4,-4.62,0.501 µM (active),-25.2,7.58,> 46,> 9.22,inactive,inactive,inactive,–,0.158 µM (active),–,–
CCOC(=O)C1=C(C)NC(=O)N[C@@H]1c1coc2cc(C)cc(C)c2c1=O,> 11.4,-13.4,2.51 µM (active),17.5,-5.6,> 46,> 9.22,inactive,inactive,inactive,23.8,–,–,–
CCCn1cnc2c(SCc3ccc(Cl)cc3)nc(N)nc21,> 11.4,-19.8,1.26 µM (active),-4.9,-5.52,> 46,> 9.22,inactive,inactive,inactive,–,–,–,0.501 µM (active)
Oc1ccc2ccccc2c1CN(Cc1c(O)ccc2ccccc12)C1CCCCC1,> 11.4,3.63,0.631 µM (active),-9.52,-14.2,> 46,> 9.22,inactive,inactive,–,–,0.631 µM (active),–,–
Cc1ccc(C)c(NC(=O)NCc2ccc(Cl)cc2)c1,> 11.4,4.89,0.794 µM (active),-4.37,8.15,> 46,> 9.22,inactive,inactive,inactive,–,–,–,1.58 µM (active)
O=S1(=O)[C@H]([C@H]2CC3c4ccccc4C2c2ccccc23)[C@@H](N2CCCCC2)[C@@H]1c1ccccc1,> 11.4,28.4,–,-27.2,10.9,> 46,> 9.22,inactive,inactive,inactive,–,3.16 µM (active),1.6% [at 2.29 µM],2.51 µM (active)
Cc1cc(O)c(C(C)C)cc1NC(=O)Nc1cccc2ccccc12,> 11.4,-27.4,0.794 µM (active),-15.2,-19,> 46,> 9.22,inactive,inactive,inactive,–,–,–,0.0501 µM (active)
Cn1ncc2c(NCCc3ccccc3)nc(Cl)nc21,> 11.4,-2.77,2.51 µM (active),2.58,-19.5,> 46,> 9.22,inactive,inactive,inactive,–,0.126 µM (active),–,0.126 µM (active)
CC1(C)[C@@H]2CC[C@@](C)(C2)[C@H]1OC(=O)c1ccccc1C(=O)O,> 11.4,-1.12,inactive,4.7,-3.05,> 46,> 9.22,inactive,inactive,inactive,–,inactive,–,inactive
Nc1ccccc1SCc1csc(-c2ccc(Cl)cc2)n1,> 11.4,-17.2,0.631 µM (active),-25.4,-11.2,> 46,> 9.22,inactive,inactive,inactive,–,–,–,0.501 µM (active)
COc1ccc(OC)c(-c2cc(C(=O)O)c3cc4ccccc4cc3n2)c1,> 11.4,4.44,–,15.6,4.07,> 46,> 9.22,inactive,inactive,–,–,3.98 µM (active),-21.4% [at 2.29 µM],–
